The record followed here is ChEMBL document CHEMBL3988442, “University of Dundee, Small-Polar-MMV Screening Library” (2021).

Design in all cases: scale not given: direction of the effect not stated beside the values
Assay [1] has as its target Protein translocase subunit SecA (Escherichia coli (strain K12)) (UniProt P10408). Description: Assay to Identify E. coli SecA ATPase Inhibitors. As to conditions: 30 µM. In kind it is functional.
Assay [2] concerns the target T1, Ubiquitin-activating enzyme e1, putative (Leishmania donovani (strain BPK282A1)) (UniProt E9BSI1).
T1 sequence (whole entry): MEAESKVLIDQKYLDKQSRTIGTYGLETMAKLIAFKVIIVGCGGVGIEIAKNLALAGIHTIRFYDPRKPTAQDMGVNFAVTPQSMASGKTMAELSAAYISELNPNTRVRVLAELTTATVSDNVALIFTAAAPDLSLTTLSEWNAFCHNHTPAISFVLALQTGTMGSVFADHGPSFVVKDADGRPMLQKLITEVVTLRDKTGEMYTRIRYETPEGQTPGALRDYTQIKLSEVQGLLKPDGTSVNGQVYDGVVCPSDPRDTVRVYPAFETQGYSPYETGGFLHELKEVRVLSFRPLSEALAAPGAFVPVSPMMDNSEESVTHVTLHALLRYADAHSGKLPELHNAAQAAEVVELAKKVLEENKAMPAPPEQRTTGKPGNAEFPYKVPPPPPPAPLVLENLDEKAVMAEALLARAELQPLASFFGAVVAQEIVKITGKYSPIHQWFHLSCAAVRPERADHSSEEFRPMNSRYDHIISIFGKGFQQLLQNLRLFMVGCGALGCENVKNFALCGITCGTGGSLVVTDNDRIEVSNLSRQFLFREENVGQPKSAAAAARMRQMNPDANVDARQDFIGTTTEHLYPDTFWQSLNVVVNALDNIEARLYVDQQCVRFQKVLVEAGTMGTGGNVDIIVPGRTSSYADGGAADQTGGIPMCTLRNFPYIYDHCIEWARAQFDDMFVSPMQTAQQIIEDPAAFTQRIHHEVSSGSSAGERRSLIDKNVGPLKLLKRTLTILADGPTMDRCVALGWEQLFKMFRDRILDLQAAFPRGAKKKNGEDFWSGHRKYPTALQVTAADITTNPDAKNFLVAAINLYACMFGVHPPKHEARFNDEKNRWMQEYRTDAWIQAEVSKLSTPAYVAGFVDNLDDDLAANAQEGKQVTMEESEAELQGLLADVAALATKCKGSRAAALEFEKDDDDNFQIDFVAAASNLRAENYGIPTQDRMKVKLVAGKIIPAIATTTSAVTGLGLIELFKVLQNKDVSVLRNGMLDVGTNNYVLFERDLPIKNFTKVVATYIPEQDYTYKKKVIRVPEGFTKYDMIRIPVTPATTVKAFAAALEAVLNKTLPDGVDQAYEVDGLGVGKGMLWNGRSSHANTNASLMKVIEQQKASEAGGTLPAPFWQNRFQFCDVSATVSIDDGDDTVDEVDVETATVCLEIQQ
The experiment in a line: Leishmania donovani Ubiquitin Activating Enzyme (LdE1). The format is functional. Conditions: 30 µM.

The target in assay [3] is AMP-activated protein kinase, AMPK (Homo sapiens) (UniProt P54646+O43741+P54619+Q9UGJ0+Q9Y478+Q13131+Q9UGI9). Description: AMP-dependent Kinase enzyme assay. An in vitro enzyme assay that detects ADP turnover that is directly proportional to AMPK activity. This uses naive AMPK that is activated during the assay with MK-8722. In kind it is functional. As to conditions: 30 µM.

Assay [4] addresses Sialic acid-binding Ig-like lectin 9 (Homo sapiens) (UniProt Q9Y336). Description: Hs-Siglec9 ALPHAscreen SOP 20170721. As to conditions: 10 µM.
Assay [5] deals with Trypanosoma cruzi. Description: Trypanosoma cruzi phosphomannomutase and mannose-1-phosphate guanylyltransferase assay. Conditions: 10 µM. In kind it is functional.
Assay [6] addresses T2, Arginase-2, mitochondrial (Homo sapiens) (UniProt P78540).
T2 sequence (whole entry): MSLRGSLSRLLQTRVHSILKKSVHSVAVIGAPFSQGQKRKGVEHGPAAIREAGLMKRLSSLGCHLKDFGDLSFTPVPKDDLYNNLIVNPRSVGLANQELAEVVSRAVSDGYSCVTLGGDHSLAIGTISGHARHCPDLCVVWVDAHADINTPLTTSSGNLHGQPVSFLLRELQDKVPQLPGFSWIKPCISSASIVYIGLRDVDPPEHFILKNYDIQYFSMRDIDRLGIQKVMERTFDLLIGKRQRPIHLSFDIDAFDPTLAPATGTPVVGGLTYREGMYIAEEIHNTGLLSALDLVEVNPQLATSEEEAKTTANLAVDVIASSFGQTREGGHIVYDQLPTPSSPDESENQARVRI
Description: in vitro enzyme assay to detect the production of urea directly proportional to the activity of Arginase II. Note: in the data most compounds retested in dose-response had high values. The format is functional. Conditions: 33.3 µM.

Assay [7] has as its target T3, Proteasome subunit beta (Trypanosoma cruzi) (UniProt O96673).
T3 sequence (whole entry): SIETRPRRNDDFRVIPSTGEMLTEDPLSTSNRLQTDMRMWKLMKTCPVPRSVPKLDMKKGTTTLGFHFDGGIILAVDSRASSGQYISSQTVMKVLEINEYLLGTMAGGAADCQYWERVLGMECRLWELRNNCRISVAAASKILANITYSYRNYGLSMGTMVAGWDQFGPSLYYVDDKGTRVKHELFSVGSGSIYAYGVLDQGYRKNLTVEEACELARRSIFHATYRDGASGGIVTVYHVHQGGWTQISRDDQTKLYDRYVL
Description: Trypanosoma cruzi proteasome chymotrypsin-like activity (TcProtChymo) assay. Note: in the data most compounds retested in dose-response had high values. In kind it is functional. Conditions: 9.37 µM.

Assay [8] is filed under the species Homo sapiens. Description: To identify inhibition of the IFN signalling (Jak-Stat) pathway via expression of an eGFP reporter gene under the control of an IFN-stimulated response element (ISRE) containing MxA promoter. The format is functional. Conditions: 30 µM. Background: In a reporter assay the amount or activity of a reporter protein is the signal.
The target of assay [9] is T4, Tyrosyl-tRNA synthetase, putative (Trypanosoma cruzi (strain CL Brener)) (UniProt Q4DSP6).
T4 sequence (whole entry): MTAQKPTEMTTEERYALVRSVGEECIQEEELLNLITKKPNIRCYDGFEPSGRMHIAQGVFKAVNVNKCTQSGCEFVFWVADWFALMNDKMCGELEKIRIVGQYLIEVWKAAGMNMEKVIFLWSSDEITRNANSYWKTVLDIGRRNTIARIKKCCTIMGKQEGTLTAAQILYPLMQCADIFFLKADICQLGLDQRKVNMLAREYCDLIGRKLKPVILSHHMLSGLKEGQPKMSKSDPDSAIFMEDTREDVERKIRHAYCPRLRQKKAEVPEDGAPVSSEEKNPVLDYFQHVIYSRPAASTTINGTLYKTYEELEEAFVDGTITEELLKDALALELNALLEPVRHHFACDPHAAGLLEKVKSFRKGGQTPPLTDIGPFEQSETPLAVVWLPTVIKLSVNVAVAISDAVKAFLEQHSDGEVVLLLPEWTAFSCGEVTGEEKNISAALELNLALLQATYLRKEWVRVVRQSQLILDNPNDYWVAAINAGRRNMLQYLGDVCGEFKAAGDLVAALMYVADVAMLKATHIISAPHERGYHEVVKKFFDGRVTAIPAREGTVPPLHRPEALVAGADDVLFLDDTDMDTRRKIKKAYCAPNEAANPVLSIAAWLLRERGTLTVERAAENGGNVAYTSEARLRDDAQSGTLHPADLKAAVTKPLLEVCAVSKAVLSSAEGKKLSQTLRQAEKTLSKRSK
Description: Trypanosoma cruzi tyrosyl tRNA synthetase (TcYRS) _High Tyrosine SOP. Note: in the data most compounds retested in dose-response had high values. In kind it is functional. As to conditions: 30 µM.

In assay [10] the target is T4, Tyrosyl-tRNA synthetase, putative (Trypanosoma cruzi (strain CL Brener)). Description: Trypanosoma cruzi tyrosyl tRNA synthetase (TcYRS) SOP. The format is functional. Conditions: 30 µM.
Assay [11] deals with Chromo domain-containing protein 1 (Saccharomyces cerevisiae (strain ATCC 204508 / S288c) (Baker's yeast)) (UniProt P32657). The experiment in a line: ScCHD-1 Enzyme Inhibition Assay. Note: in the data most compounds retested in dose-response had high values. Conditions: 30 µM. In kind it is functional.

For some of these results: Potency and affinity values are given separately.

Sialic acid-binding Ig-like lectin 9 (Homo sapiens), sequence (Q9Y336 whole entry): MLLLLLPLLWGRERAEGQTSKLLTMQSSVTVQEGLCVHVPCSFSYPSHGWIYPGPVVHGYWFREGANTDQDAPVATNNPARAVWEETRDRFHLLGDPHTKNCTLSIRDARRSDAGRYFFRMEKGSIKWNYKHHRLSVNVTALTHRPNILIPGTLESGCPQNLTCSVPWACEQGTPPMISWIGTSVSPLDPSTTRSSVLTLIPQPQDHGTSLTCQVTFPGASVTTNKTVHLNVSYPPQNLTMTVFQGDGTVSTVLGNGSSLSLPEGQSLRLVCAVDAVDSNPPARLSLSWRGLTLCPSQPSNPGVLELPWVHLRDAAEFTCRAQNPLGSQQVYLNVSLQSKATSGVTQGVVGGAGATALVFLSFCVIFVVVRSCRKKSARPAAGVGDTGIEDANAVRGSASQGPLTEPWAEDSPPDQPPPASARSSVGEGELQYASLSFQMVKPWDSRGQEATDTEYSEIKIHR
Protein translocase subunit SecA (Escherichia coli (strain K12)), sequence (P10408 whole entry): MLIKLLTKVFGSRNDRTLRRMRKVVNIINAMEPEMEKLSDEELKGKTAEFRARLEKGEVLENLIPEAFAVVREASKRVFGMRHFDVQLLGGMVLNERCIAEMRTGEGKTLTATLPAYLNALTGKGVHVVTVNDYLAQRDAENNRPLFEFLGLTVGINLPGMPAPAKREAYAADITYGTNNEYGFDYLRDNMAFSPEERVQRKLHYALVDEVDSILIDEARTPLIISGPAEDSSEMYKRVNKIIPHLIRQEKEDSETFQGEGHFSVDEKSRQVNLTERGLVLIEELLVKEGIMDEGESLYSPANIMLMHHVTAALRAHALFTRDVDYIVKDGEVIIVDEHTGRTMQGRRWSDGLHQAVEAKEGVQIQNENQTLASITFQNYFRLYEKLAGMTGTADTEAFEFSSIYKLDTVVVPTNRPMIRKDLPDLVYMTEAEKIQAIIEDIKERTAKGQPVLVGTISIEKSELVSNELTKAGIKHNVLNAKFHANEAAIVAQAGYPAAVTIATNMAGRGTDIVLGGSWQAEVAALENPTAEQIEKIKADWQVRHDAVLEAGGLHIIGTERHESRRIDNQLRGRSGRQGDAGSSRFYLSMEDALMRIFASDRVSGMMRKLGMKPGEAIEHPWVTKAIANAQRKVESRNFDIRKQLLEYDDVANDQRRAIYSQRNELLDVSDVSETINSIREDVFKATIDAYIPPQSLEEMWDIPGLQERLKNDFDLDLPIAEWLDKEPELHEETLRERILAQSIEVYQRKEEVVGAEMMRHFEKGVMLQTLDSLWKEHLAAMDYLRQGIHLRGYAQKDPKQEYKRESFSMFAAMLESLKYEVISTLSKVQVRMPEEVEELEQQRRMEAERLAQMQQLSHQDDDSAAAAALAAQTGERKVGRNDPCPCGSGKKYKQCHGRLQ
Chromo domain-containing protein 1 (Saccharomyces cerevisiae (strain ATCC 204508 / S288c) (Baker's yeast)), sequence (P32657 whole entry, the tested form may be a part): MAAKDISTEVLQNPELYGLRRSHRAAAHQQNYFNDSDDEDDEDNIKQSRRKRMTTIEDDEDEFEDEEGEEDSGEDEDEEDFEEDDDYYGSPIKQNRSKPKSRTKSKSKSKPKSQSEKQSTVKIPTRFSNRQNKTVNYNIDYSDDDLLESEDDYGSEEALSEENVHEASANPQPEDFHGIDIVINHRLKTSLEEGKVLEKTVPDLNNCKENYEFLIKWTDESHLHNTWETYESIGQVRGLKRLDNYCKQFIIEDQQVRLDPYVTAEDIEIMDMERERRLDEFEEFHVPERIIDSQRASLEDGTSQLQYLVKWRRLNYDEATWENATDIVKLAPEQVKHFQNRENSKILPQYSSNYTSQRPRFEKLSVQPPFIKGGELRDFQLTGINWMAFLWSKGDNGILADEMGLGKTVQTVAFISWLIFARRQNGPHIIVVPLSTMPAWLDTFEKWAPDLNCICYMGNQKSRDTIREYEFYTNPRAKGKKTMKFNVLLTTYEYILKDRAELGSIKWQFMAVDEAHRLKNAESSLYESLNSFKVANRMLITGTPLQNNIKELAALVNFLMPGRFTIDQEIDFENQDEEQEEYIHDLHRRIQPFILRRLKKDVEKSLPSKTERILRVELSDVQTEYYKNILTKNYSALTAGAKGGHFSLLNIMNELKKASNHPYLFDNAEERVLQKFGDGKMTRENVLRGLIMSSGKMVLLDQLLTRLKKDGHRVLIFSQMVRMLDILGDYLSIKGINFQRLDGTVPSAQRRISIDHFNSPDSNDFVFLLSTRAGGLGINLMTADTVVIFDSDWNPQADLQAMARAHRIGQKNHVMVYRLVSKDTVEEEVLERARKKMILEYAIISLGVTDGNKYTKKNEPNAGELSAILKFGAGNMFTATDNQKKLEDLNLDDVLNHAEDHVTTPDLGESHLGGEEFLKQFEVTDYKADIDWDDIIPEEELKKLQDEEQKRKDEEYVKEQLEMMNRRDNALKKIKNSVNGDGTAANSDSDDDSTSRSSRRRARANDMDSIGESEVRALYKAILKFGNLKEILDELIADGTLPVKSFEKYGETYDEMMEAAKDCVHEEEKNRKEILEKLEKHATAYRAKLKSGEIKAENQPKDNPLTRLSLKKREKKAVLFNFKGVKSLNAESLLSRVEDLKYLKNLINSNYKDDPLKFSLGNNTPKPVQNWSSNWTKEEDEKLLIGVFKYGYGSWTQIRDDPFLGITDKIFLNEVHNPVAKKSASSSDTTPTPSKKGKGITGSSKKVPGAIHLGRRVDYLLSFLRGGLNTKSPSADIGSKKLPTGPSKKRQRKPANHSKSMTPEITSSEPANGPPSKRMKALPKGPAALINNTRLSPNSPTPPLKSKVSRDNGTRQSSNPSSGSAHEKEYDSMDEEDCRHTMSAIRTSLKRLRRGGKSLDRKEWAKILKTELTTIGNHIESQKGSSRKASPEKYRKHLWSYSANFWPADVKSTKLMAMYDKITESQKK

`COCCNC(=O)NCc1ccc(OC(C)C)c(F)c1`: the Percent Effect is -5.47% in assay [1]; 10.5% in assay [2]; -1.85% in [3]; 9.7% in assay [4]; 8.5% in assay [5]; -4.68% in [6]. The Percent Effect amounted to 5.67% in [7]; 2.01% in assay [8]; 5.42% in assay [9]; 13.6% in assay [10]; 0.0512% in [11].

Turning to `Cc1cc(C)n(CC2CN(CC(=O)NC3CCCC3)CCO2)n1` (stereo not drawn), the Percent Effect was -8.44% in assay [1]; 7.79% in assay [2]; 2.32% in assay [3]; -3.15% in [4]; -8.24% in [5]; -0.712% in [6]. Further, the Percent Effect was 2.03% in assay [7]; 32.3% in assay [8]; 1.94% in assay [9]; 2.44% in assay [10]; -5.73% in [11].

For the compound `CC(=O)N1[C@H](Cn2cncn2)C[C@@H]2CN(c3ccc(C)nn3)CC[C@@H]21`, the Percent Effect in assay [1] was -0.849%; in [2], 2.6%; in [3], 1.33%; in assay [4], 0.483%; in assay [5], 3.83%; in assay [6] it was 0%. Moreover, the Percent Effect in [7] is 9.98%; in assay [8], -9.62%; in assay [9], -1.07%; in assay [10] it was 1.24%; in assay [11], -3.45%.

On to `Cc1ncsc1C(=O)NC1CCN(Cc2cccnc2)CC1`, for which the Percent Effect in assay [1] was -7.38%; in assay [2], 10.4%; in assay [3], -1.95%; in assay [4], 18.2%; in [5], 5.43%; in assay [6], 2.85%. The Percent Effect in assay [7] was 7.94%; in assay [8] it was 15.2%; in [9], 6.8%; in assay [10], 14.6%; in assay [11] it was -11.8%.

`CN(Cc1cccc(F)c1)S(=O)(=O)N1CCOCC1`: the Percent Effect is -1.93% in assay [1]; 7.89% in [2]; 1.93% in assay [3]; -0.448% in [4]; -0.876% in [5]; -1.18% in assay [6]. Also, the Percent Effect in [7] is 24.4%; in assay [8] it was 9.7%; in [9] it was 2.13%; in [10], 13%; in assay [11], -6.29%.

As to `Cc1nnc2n1CCN(C(=O)COCCOc1ccccc1)C2`, the Percent Effect in [1] is -3.64%; in assay [2], -21.5%; in [3], 10%; in [4], 1.03%; in [5], -1.33%; in assay [6] it was 4.95%. For the same compound, the Percent Effect in [7] is 7.89%; in assay [8], 3.44%; in [9], 5.21%; in assay [10], 12.7%; in assay [11] it was -1.76%.

`OCc1ccc(Cl)c(NCc2cccnc2)c1`: the Percent Effect was -4.1% in assay [1]; 0% in assay [2]; -0.207% in assay [3]; -4.73% in [4]; -1.85% in assay [5]; 2.37% in [6]. Moreover, the Percent Effect in assay [7] was 2.01%; in assay [8], -2.65%; in assay [9], 0%; in [10], -5.2%; in [11], -6.29%.

As for `CC(C)[C@H](NC(=O)NC1CCS(=O)(=O)C1)C(=O)NCc1cccnc1` (stereo partly drawn), the Percent Effect in [1] was 1.49%; in assay [2] it was -1.33%; in assay [3] it was 5.47%; in assay [4], 2.33%; in assay [5], -4.52%; in assay [6], -5.46%. For the same compound, the Percent Effect in assay [7] is 7.95%; in assay [8], -6.4%; in assay [9], 0%; in [10], 5.13%; in assay [11], 1.13%.
